We go through 32 compounds from PubChem BioAssay (NCI).

Where “and” joins values, the source holds several entries; their conditions need not be identical. Equal entries are not always repeated. This is part of a sample that, as a whole, favours compounds with a hit. Of some 83,000 tested, about 20% had one in any assay.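 48-hour exposure, single concentration, 96-well plates; percent growth endpoint where 0 means no net growth. Active: below 10.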 Unmarked numbers belong to inactive results. Calls of active or inactive are those of the source.

The experiment relates to MDA-MB-468 breast. The experiment is described as follows: NCI-60 one-dose screen, 48 h (100 = growth as untreated, 0 = no growth, -100 = all killed). The note with it: 10 µM unless noted.

Take `COc1cccc(/C=N/NC(=O)c2ccccc2Nc2ccnc(C(F)(F)F)c2)c1O`: the growth was -19.6% (active). The result for `O=C(CCl)NC1c2ccccc2Oc2ccccc21` reads 71.5%; that for `OB(O)c1cccc(-c2nc3ccc4[nH]ncc4c3c3c2CCCC3)c1F`, 55.3%. As for `COc1ccccc1N1CCN(C2=CC(=O)C(C)=C(C)C2=O)CC1`, the growth was 85.8%.

For `Cc1cccc(C[C@H](NC(=O)Nc2ccc(Cl)cc2F)C(=O)N[C@@H]2C(=O)N3C[C@H](O)C[C@H]3C(=O)N3CCCC[C@H]3C(=O)N[C@@H](C)C(=O)N3C[C@H](C)C[C@H]3C(=O)O[C@H]2C)c1`, the growth was -7.94% (active). Consider `O=C1/C(=C\c2ccc(Cl)cc2)CN(C(=O)c2ccccc2)C/C1=C\c1ccc(Cl)cc1`, for which the growth is -17.7% (active). `N#Cc1c(NC(=O)c2cccc(C(F)(F)F)c2F)sc2c1CCC(=O)C2`: the growth is -32% (active).

In the case of `O=C1OCc2cccc3cccc1c23`, the growth was 104%. For the compound `CCCCCCCCCOc1c(OC)cc(C2CC(=O)Nc3c2c(C)nn3-c2nc3ccccc3[nH]2)cc1OC` (configuration not stated), the growth is -55.6% (active). The result for `CCCCC1=C(P(=O)(O)O)N[C@H](C(=O)O)CS1` reads 89.1%. Regarding `CCCN(CCC)C(=O)[C@H](CC)[C@@H]1CC[C@@H](C)[C@@H]([C@H](C)[C@@H](O)[C@@H](C)C(=O)[C@H](CC)C2O[C@]3(C=C[C@@H](O)[C@]4(CC[C@@](C)([C@H]5CC[C@](O)(CC)[C@H](C)O5)O4)O3)[C@H](C)C[C@@H]2C)O1` (some centres not stated), the growth was -24.6% (active). Consider `O=C(Nc1ccc(-c2nc(-c3cccc(OCCN4CCOCC4)c3)c(-c3ccnc(Br)c3)[nH]2)cc1)c1ccccc1`, for which the growth was -6.35% (active). Regarding `CCc1ccc2c(c1)N(CCO)C1=C(C(=O)OC1)C2c1cc(OC)c(OC)c(OC)c1` (configuration not stated), the growth is 2.83% (active).

In the case of `C=C1C(=O)O[C@H]2[C@H]1CC/C(COC(=O)CSCC(=O)OC/C1=C/CC[C@@]3(C)O[C@H]3[C@H]3OC(=O)C(=C)[C@@H]3CC1)=C\CC[C@@]1(C)O[C@@H]21`, the growth was -1.97% (active).

Regarding `O=C(Nc1ccc(F)cc1)Nc1ccc(CCO)cc1`, the growth is 105%. The result for `Cn1cc(-c2ccc3ncc(-c4ccc(CC(=O)Nc5cc(C(C)(C)C)nn5C)cc4)cc3c2)cn1` reads -2.1% [30 µM] (active); that for `Cc1ccc(S(=O)(=O)N(c2ccc(Cl)cc2)c2ccc(Br)cc2C(=O)O)cc1`, 95.9%.

On to `N#CCCN(CCCN1CCOCC1)CN1C(=O)c2ccccc2C1=O`, for which the growth was 92.2%.

On to `O=C1OC(c2nc3ccccc3s2)=C/C1=C\c1ccc(O)cc1`, for which the growth was 114%. Turning to `Cn1cc(-c2csc(-c3cn(C(=O)OC(C)(C)C)c4ccccc34)n2)c2cccnc21`, the growth is -8.84% (active). `O=[N+]([O-])c1cc(CCl)ccc1OCCBr`: the growth was 92.4%.

`CCOC(=O)CO`: the growth is 99%. For the compound `CCOC(=O)c1c(C)nc2c(c1N)C(=O)C(=O)N2Cc1ccc(C(F)(F)F)cc1`, the growth is 77.8%.

Consider `COc1ccc2c(c1)nc(N)c1c3cc(C)c(C)cc3cn21`, for which the growth is 48.3%. Turning to `Cc1ccc([N+](=O)[O-])c(C)n1`, the growth is 112%.

With `CCOC(=O)C1=C(c2ccccc2)N=C2SC=C(c3ccc(Cl)cc3)N2C1c1ccc(Cl)cc1` (configuration not stated), the growth was 41.3%. For `CCN(CC)CCSCCN(CC)CC`, the growth is 93.4%.

Regarding `O=C(c1ccc(Cl)cc1)C(NCCO)c1ccc(Cl)cc1` (configuration not stated), the growth is 84.1% and 114%. Then `CN1CCc2c(sc3nc4n(-c5ccc(Cl)cc5)c(=O)[nH]n4c(=O)c23)C1`, with 114%; and `Cc1[nH]n(C(=O)c2ccncc2)c(=O)c1N=Nc1ccc(S(=O)(=O)Nc2ccncn2)cc1`, with 103%.

Consider `CC(C)=CC/C=C(/C)[C@H]1CC[C@]2(C)[C@@H]1CC[C@@H]1[C@@]3(C)CC/C(=N/O)C(C)(C)[C@@H]3CC[C@]12C`, for which the growth was 47.7% [100 µM]. Regarding `CC1OC(O[C@@H]2[C@H](O)C(CO)OC(O[C@H]3COC(O[C@H]4CC[C@]5(C)[C@H]6CC[C@]78OC[C@@]9(CC[C@](C)(C=O)C[C@H]97)C(=O)C[C@@]8(C)[C@]6(C)CC[C@H]5C4(C)C)[C@@H](O)[C@@H]3O)[C@H]2OC2OC[C@@H](O)[C@@H](O)[C@@H]2O)[C@@H](O)[C@@H](O)[C@H]1O` (some centres not stated), the growth was 104%.
